Nine compounds from PubChem BioAssay (NCI) can be followed below.

Some test systems named below: SR leukemia; RPMI-8226 leukemia; OVCAR-8 ovarian; OVCAR-5 ovarian; OVCAR-4 ovarian; SK-OV-3 ovarian; IGROV1 ovarian; HS 578T breast; NCI/ADR-RES ovarian; T-47D breast; BT-549 breast; MDA-MB-435 melanoma; MCF7 breast; HCT-116 colon; HCC-2998 colon; KM12 colon; SW-620 colon.
What all share (assay): NCI-60 one-dose screen, 48 h (100 = growth as untreated, 0 = no growth, -100 = all killed)
Holding throughout (conditions): 10 µM unless noted

About 83,000 compounds went through this panel and 20% of them were active in at least one assay; those are over-represented in the sample as a whole.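 In brief: 96-well plates, 48 h treatment, single concentration, percent growth endpoint.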 Values without a mark were called inactive. The source made the active and inactive calls. Rule for the calls: active = growth percent below 10; inactive = the rest.

Regarding `O=C(CSc1nc2ccccc2c(=O)n1-c1ccccc1)Nc1cccc(C(=O)/C=C/c2ccccc2)c1`, the growth is 77.5% with SR leukemia; 6.02% (active) with RPMI-8226 leukemia; 84% in the experiment with OVCAR-8 ovarian; 96.6% in the experiment with OVCAR-5 ovarian; 94% in the experiment with OVCAR-4 ovarian; 103% with SK-OV-3 ovarian. Moreover, the growth in the experiment with IGROV1 ovarian was 95.4%; in the experiment on HS 578T breast, 92.5%; in the experiment with NCI/ADR-RES ovarian, 96.8%; in the experiment on T-47D breast, 76.8%; in the experiment on BT-549 breast, 112%; with MDA-MB-435 melanoma it was 93.2%. Also, the growth is 19% in the experiment with MCF7 breast, -13.7% (active) with HCT-116 colon, 113% with HCC-2998 colon and 87.5% in the experiment on KM12 colon.

Turning to `COc1ccc(-c2nc3cc(Cl)c(Cl)cc3n2CC(=O)N=Nc2c(O)[nH]c3ccc(OC)cc23)cc1`, the growth with SR leukemia is 60.6%; with RPMI-8226 leukemia, 55.1%; in the experiment with OVCAR-8 ovarian, 74.5%; with OVCAR-5 ovarian it was 49.7%; with OVCAR-4 ovarian it was 40.4%; with SK-OV-3 ovarian it was 86.2%. Further, the growth in the experiment on IGROV1 ovarian is 29.5%; in the experiment on HS 578T breast, 47.7%; in the experiment with NCI/ADR-RES ovarian, 30.9%; in the experiment on T-47D breast, 37.2%; with BT-549 breast, -6.95% (active); with MDA-MB-435 melanoma, 56.4%. The growth in the experiment with SW-620 colon is 61.4%; in the experiment on MCF7 breast, 67.6%; in the experiment on HCT-116 colon, 39.7%; with HCC-2998 colon it was 52.8%; in the experiment with KM12 colon it was 71.3%.

As to `O=C1/C(=C/C=C/c2ccco2)SC(=S)N1c1ccccc1`, the growth was 43.8% in the experiment on SR leukemia; 53.6% in the experiment on RPMI-8226 leukemia; 66.4% with OVCAR-8 ovarian; 88% in the experiment on OVCAR-5 ovarian; 90.9% with OVCAR-4 ovarian; 110% in the experiment with SK-OV-3 ovarian. The growth was 44.3% in the experiment on IGROV1 ovarian; 102% in the experiment on HS 578T breast; 51.2% in the experiment on NCI/ADR-RES ovarian; 76.8% in the experiment with T-47D breast; 65.2% with BT-549 breast; 89.1% with MDA-MB-435 melanoma. The growth in the experiment with SW-620 colon was 98.9%; in the experiment with MCF7 breast it was 57.4%; in the experiment with HCT-116 colon, 35.3%; in the experiment with HCC-2998 colon, 87.3%; in the experiment on KM12 colon, 94.4%.

Turning to `c1cc(-c2nc3ccc4[nH]ncc4c3c3c2CCCC3)[nH]n1`, the growth with SR leukemia was 7.95% (active); in the experiment with RPMI-8226 leukemia, 55.1%; in the experiment on OVCAR-8 ovarian it was 70.2%; in the experiment on OVCAR-5 ovarian, 89%; with OVCAR-4 ovarian, 89.6%; in the experiment with SK-OV-3 ovarian it was 9.7% (active). Also, the growth in the experiment with IGROV1 ovarian is 44.5%; with HS 578T breast, 41.3%; in the experiment with NCI/ADR-RES ovarian, 78.8%; in the experiment with T-47D breast it was 73.8%; in the experiment on BT-549 breast it was 31.2%; in the experiment on MDA-MB-435 melanoma, 10.5%. Further, the growth is 25% with SW-620 colon; 40% with MCF7 breast; 25.6% in the experiment with HCT-116 colon; 78.9% in the experiment with HCC-2998 colon; 24% in the experiment on KM12 colon.

Take `CCOC(=O)c1c(Nc2ccccc2)nn2c(-c3ccccc3)ccnc12`: the growth was 74.4% in the experiment with SR leukemia; 30.7% in the experiment with RPMI-8226 leukemia; 96.1% in the experiment with OVCAR-8 ovarian; 93.4% in the experiment on OVCAR-5 ovarian; 95.9% in the experiment on OVCAR-4 ovarian; 102% in the experiment with SK-OV-3 ovarian. In addition, the growth with IGROV1 ovarian was 110%; with HS 578T breast, 91.9%; in the experiment on NCI/ADR-RES ovarian it was 87.6%; in the experiment with T-47D breast, 91%; in the experiment with BT-549 breast, 145%; in the experiment on MDA-MB-435 melanoma, 96.1%. Also, the growth was 105% in the experiment on SW-620 colon; 91.8% in the experiment with MCF7 breast; 86.7% in the experiment on HCT-116 colon; 97.1% with HCC-2998 colon; 88.9% in the experiment on KM12 colon.

With `Cc1ccc(NC(=O)N[C@@H](Cc2cc(F)cc(F)c2)C(=O)NC2C(=O)N3C[C@H](O)C[C@H]3C(=O)N3CCCC[C@H]3C(=O)N[C@@H](CO)C(=O)N3C[C@H](C)C[C@H]3C(=O)O[C@H]2C)c(F)c1` (stereo not given in full), the growth in the experiment on SR leukemia is 40.6%; in the experiment on RPMI-8226 leukemia, 17.6%; in the experiment with OVCAR-8 ovarian, 44.1%; with OVCAR-5 ovarian it was 43.8%; in the experiment with OVCAR-4 ovarian it was 29.8%; in the experiment on SK-OV-3 ovarian, 33.7%. The growth was 60.6% in the experiment on IGROV1 ovarian; 40.1% with HS 578T breast; 107% in the experiment with NCI/ADR-RES ovarian; 32.5% with T-47D breast; 43.5% with BT-549 breast; 23.1% in the experiment with MDA-MB-435 melanoma. The growth with SW-620 colon is 44.6%; in the experiment on HCT-116 colon, 18.1%; in the experiment on HCC-2998 colon it was 31.2%; with KM12 colon, 45.3%.

As to `O=C(Cn1c(-c2ccccc2)nc2cc(Cl)c(Cl)cc21)N=Nc1c(O)[nH]c2ccc(Cl)cc12`, the growth is 67.9% in the experiment on SR leukemia; 59% in the experiment with RPMI-8226 leukemia; 83.5% with OVCAR-8 ovarian; 80.5% with OVCAR-5 ovarian; 77.9% in the experiment on OVCAR-4 ovarian; 85.6% with SK-OV-3 ovarian. In addition, the growth is 87.9% with IGROV1 ovarian; 81.3% in the experiment on HS 578T breast; 72.3% in the experiment with NCI/ADR-RES ovarian; 61.5% in the experiment with T-47D breast; 56.2% with BT-549 breast; 83.2% with MDA-MB-435 melanoma. The growth in the experiment on SW-620 colon is 81.9%; in the experiment with MCF7 breast, 71.8%; with HCT-116 colon, 53.4%; with HCC-2998 colon it was 86%; in the experiment on KM12 colon, 73.8%.

On to `CCOC(=O)c1c(Nc2ccccc2)nn2c(-c3ccc(OC)cc3)ccnc12`, for which the growth in the experiment on SR leukemia is 76.7%; with RPMI-8226 leukemia it was 75.1%; in the experiment on OVCAR-8 ovarian, 94.3%; in the experiment on OVCAR-5 ovarian, 90.9%; in the experiment with OVCAR-4 ovarian, 98.7%; in the experiment on SK-OV-3 ovarian, 101%. In addition, the growth in the experiment on IGROV1 ovarian is 101%; with HS 578T breast, 79.7%; with NCI/ADR-RES ovarian, 88.1%; in the experiment on T-47D breast, 75.1%; in the experiment on BT-549 breast, 127%; in the experiment on MDA-MB-435 melanoma, 90.4%. Moreover, the growth in the experiment on MCF7 breast is 89.9%; with HCT-116 colon it was 71.7%; in the experiment on HCC-2998 colon, 95.7%; in the experiment with KM12 colon, 73.9%.

Regarding `COc1ccc(C(=O)Nc2ncc(Cc3ccccc3Cl)s2)cc1`, the growth was 16.4% in the experiment with SR leukemia; 22.2% in the experiment with RPMI-8226 leukemia; 12.3% in the experiment with OVCAR-8 ovarian; 36.5% in the experiment with OVCAR-5 ovarian; 62.1% in the experiment with OVCAR-4 ovarian; 29% in the experiment with SK-OV-3 ovarian. The growth was 28.2% in the experiment on IGROV1 ovarian; 8.76% (active) with HS 578T breast; 5.87% (active) in the experiment on NCI/ADR-RES ovarian; 34.3% with T-47D breast; 54.8% in the experiment with BT-549 breast; -5.1% (active) with MDA-MB-435 melanoma. The growth is 25.3% in the experiment on SW-620 colon; 14.3% in the experiment with MCF7 breast; 7.77% (active) in the experiment with HCT-116 colon; 6.97% (active) in the experiment with HCC-2998 colon; 9.41% (active) with KM12 colon.
